Here are results for 37 compounds from article PMC5540273 (PLoS ONE, 2017).
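Also: KINOMEscan kinase panel screen.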

The subject of one assay is MARK1. To be noted: concentration: 1 μM,replicates: in singlicate; n = 1.
Consider `CSc1nccc(-c2c(-c3ccc(F)cc3)ncn2CCCN2CCOCC2)n1.Cl` [SB-217146], for which the “%Inh” value is listed as 15%.
On the same count and under the same terms, as for `NC(=O)c1ccc(-c2cc3ncnc(SCC(=O)O)c3s2)cc1`, the figure is 0%; as for `COc1cccc(C2=C(Nc3cccc(Cl)c3)C(=O)NC2=O)c1` [SB-341556], 0%; as for `Cn1ccc2ncnc(Oc3ccc(NC(=O)Nc4ccnc(C(F)(F)F)c4)c(Cl)c3)c21`, 0%.
Still for that read-out and setting: for `Cc1n[nH]c2cc(Nc3ccnc(Nc4cccc(CN5CCOCC5)c4)n3)ccc12` [GW682569] the value was 4%.
As for `COC(=O)c1cccc(NC(=O)NC2CCN(c3ccnc(NCc4ccc(F)cc4)n3)CC2)c1` [GSK1379860], the “%Inh” value was 0%.
Still for that read-out and setting: for `CS(=O)c1ccc(-c2coc3ccc(-c4n[nH]c(=O)o4)cc23)cc1` (centres unmarked) the value was 15%.
On the same count and under the same terms, for `Cc1cccc2c(-c3ccncc3)c(-c3ccc(F)cc3)nn12.Cl` [GW461487] the value was 0%.
Same read-out and setting: as for `FC(F)(F)c1cc(Br)cc(Nc2nccc(-c3cnn4ncccc34)n2)c1` [GW810578], the figure is 0%.
Consider `O=C1NCCc2[nH]c(-c3ccncc3)cc21`, for which the “%Inh” value is on record as 22%.
Same read-out and setting: as for `C[C@@H](Oc1cc(-n2cnc3cc(-c4ccncc4)ccc32)sc1C(N)=O)c1ccccc1Cl` [GSK479719], the figure is 0%; as for `NC(=O)Nc1sc(-c2ccc(F)cc2)cc1C(N)=O` [GW789449], 0%; as for `O=C(Nc1ccc(Oc2ccc3nc(NC(=O)C4CC4)cn3n2)c(F)c1)c1cccn(-c2ccccc2)c1=O`, 0%.
For `Cc1ccc(CC(=O)N2CCc3cc(-c4cn(C)c5ncnc(N)c45)ccc32)cc1` [GSK2634758], the “%Inh” value amounted to 2%.
Same read-out and setting: as for `Cl.Nc1n[nH]c2cc(-c3ccccn3)ccc12` [GSK2189892], the figure is 0%.
On the same count and under the same terms, as for `Cn1ccc2ncnc(Oc3ccc(NC(=O)Nc4cnn(C(C)(C)C)c4)c(Cl)c3)c21`, the figure is 10%; as for `Cn1ccc2ncnc(Oc3ccc(NC(=O)Nc4cncc(C(F)(F)F)c4)c(Cl)c3)c21`, 0%.
On the same count and under the same terms, as for `CCN1CCN(CCCC(=O)Nc2n[nH]c3nc(-c4ccc(O)cc4)c(Br)cc23)CC1` [SB-731579], the figure is 35%; as for `CC(C)c1nc(-c2cccc(NS(=O)(=O)c3ccccc3)c2)c(-c2ccnc(Nc3ccc4c(c3)CN(C)CC4)n2)s1` [GSK1649598], 31%; as for `C[C@@H]1CNc2c(sc3ccc4nc(-c5ccncc5)ccc4c23)C(=O)N1`, 0%.
With `COc1cccc(OC)c1C(=O)Nc1cccc(-c2nn3ccccc3c2-c2ccnc(Nc3cccc(F)c3)n2)c1` [GSK361065], the “%Inh” value turned out to be 17%.
Still for that read-out and setting: for `Cc1cccc(-c2nc(Nc3ccncc3)c3sccc3n2)n1` [GW869641] the value was 23%; for `c1ccc(Oc2ccc(Nc3ccnc4ccc(-c5ccccn5)cc34)cc2)cc1` [GW407034], 0%.
`C[C@@H](Oc1cc(-n2cnc3cc(-c4cnn(C)c4)ccc32)sc1C(N)=O)c1ccccc1Cl` [GSK580432]: the “%Inh” value is 63%.
Regarding `CS(=O)(=O)c1cccc(CNc2nc(Nc3ccc4c(c3)[C@@H]3C[C@@H]4CNC3=O)ncc2C(F)(F)F)c1`, the “%Inh” value stood at 8%.
Still for that read-out and setting: as for `COc1cccc(CNC(=O)NC2CCN(c3ccnc(Nc4cc(OC)c(OC)c(OC)c4)n3)C2)c1` (centres unmarked) [GSK1379765], the figure is 0%.
On the same count and under the same terms, as for `Cc1nnc(-c2ccc3occ(-c4ccc(S(C)=O)cc4)c3n2)o1` (centres unmarked), the figure is 0%; as for `COc1cc2ncn(-c3cc(OCC4CCCCC4)c(C(N)=O)s3)c2cc1OC` [GSK204559], 14%; as for `CC(=O)Nc1nc2cnc(Nc3cc(NC(=O)c4cccc(CC(C)(C)C#N)c4)ccc3C)nc2s1`, 8%.
As to `CN(c1ccc2c(c1)nc(NCc1ccc(F)cc1)n2C)c1ccnc(Nc2ccc(CS(C)(=O)=O)cc2)n1.Cl` [GW813244], the “%Inh” value is 0%.
On the same count and under the same terms, as for `Cc1ccc(C(=O)Nc2ccc(Oc3ccc4nc(NC(=O)C5CC5)cn4c3)c(F)c2)c(=O)n1-c1ccccc1`, the figure is 0%.
The same measure, in the same setting: as for `COc1cc2c(Nc3ccc(NC(=O)c4ccccc4)cc3)ncnc2cc1OCCCN1CCOCC1` [GSK301329], the figure is 0%; as for `N#Cc1cccc(C(=O)NC2CCN(c3ccnc(Nc4ccc(F)cc4)n3)C2)c1` (centres unmarked) [GSK1379708], 0%.
On the same count and under the same terms, for `O=C(NOCC1CC1)c1cc(Br)c(F)c(F)c1Nc1ccc(I)cc1Cl` the value was 0%; for `COc1cc2nccc(Nc3ccc(Oc4ccccc4)cc3)c2cc1OC.Cl` [GI261656], 0%; for `O=C(Nc1cccc(C(F)(F)F)c1)c1cccc(Oc2ccc3nccn3n2)c1`, 0%.
Turning to `CN(c1ccccc1CNc1nc(Nc2ccc3c(c2)CC(=O)N3)ncc1C(F)(F)F)S(C)(=O)=O`, the “%Inh” value is on record as 53%.

A further assay relates to MARK2. Particulars: concentration: 1 μM,replicates: in singlicate; n = 1.
On to `CSc1nccc(-c2c(-c3ccc(F)cc3)ncn2CCCN2CCOCC2)n1.Cl` [SB-217146], for which the “%Inh” value is on record as 0%.
Still for that read-out and setting: for `NC(=O)c1ccc(-c2cc3ncnc(SCC(=O)O)c3s2)cc1` the value was 8%; for `COc1cccc(C2=C(Nc3cccc(Cl)c3)C(=O)NC2=O)c1` [SB-341556], 0%; for `Cn1ccc2ncnc(Oc3ccc(NC(=O)Nc4ccnc(C(F)(F)F)c4)c(Cl)c3)c21`, 0%.
The same measure, in the same setting: for `Cc1n[nH]c2cc(Nc3ccnc(Nc4cccc(CN5CCOCC5)c4)n3)ccc12` [GW682569] the value was 9%.
On the same count and under the same terms, for `COC(=O)c1cccc(NC(=O)NC2CCN(c3ccnc(NCc4ccc(F)cc4)n3)CC2)c1` [GSK1379860] the value was 0%; for `CS(=O)c1ccc(-c2coc3ccc(-c4n[nH]c(=O)o4)cc23)cc1` (centres unmarked), 23%.
For the compound `Cc1cccc2c(-c3ccncc3)c(-c3ccc(F)cc3)nn12.Cl` [GW461487], the “%Inh” value is 0%.
Same read-out and setting: as for `FC(F)(F)c1cc(Br)cc(Nc2nccc(-c3cnn4ncccc34)n2)c1` [GW810578], the figure is 0%.
The same measure, in the same setting: as for `O=C1NCCc2[nH]c(-c3ccncc3)cc21`, the figure is 12%; as for `C[C@@H](Oc1cc(-n2cnc3cc(-c4ccncc4)ccc32)sc1C(N)=O)c1ccccc1Cl` [GSK479719], 100%.
Turning to `NC(=O)Nc1sc(-c2ccc(F)cc2)cc1C(N)=O` [GW789449], the “%Inh” value was 8%.
As for `O=C(Nc1ccc(Oc2ccc3nc(NC(=O)C4CC4)cn3n2)c(F)c1)c1cccn(-c2ccccc2)c1=O`, the “%Inh” value is listed as 0%.
The same measure, in the same setting: for `Cc1ccc(CC(=O)N2CCc3cc(-c4cn(C)c5ncnc(N)c45)ccc32)cc1` [GSK2634758] the value was 0%; for `Cl.Nc1n[nH]c2cc(-c3ccccn3)ccc12` [GSK2189892], 0%.
On the same count and under the same terms, for `Cn1ccc2ncnc(Oc3ccc(NC(=O)Nc4cnn(C(C)(C)C)c4)c(Cl)c3)c21` the value was 6%; for `Cn1ccc2ncnc(Oc3ccc(NC(=O)Nc4cncc(C(F)(F)F)c4)c(Cl)c3)c21`, 23%.
Still for that read-out and setting: as for `CCN1CCN(CCCC(=O)Nc2n[nH]c3nc(-c4ccc(O)cc4)c(Br)cc23)CC1` [SB-731579], the figure is 20%; as for `CC(C)c1nc(-c2cccc(NS(=O)(=O)c3ccccc3)c2)c(-c2ccnc(Nc3ccc4c(c3)CN(C)CC4)n2)s1` [GSK1649598], 0%; as for `C[C@@H]1CNc2c(sc3ccc4nc(-c5ccncc5)ccc4c23)C(=O)N1`, 0%.
In the case of `COc1cccc(OC)c1C(=O)Nc1cccc(-c2nn3ccccc3c2-c2ccnc(Nc3cccc(F)c3)n2)c1` [GSK361065], the “%Inh” value is 8%.
Same read-out and setting: as for `Cc1cccc(-c2nc(Nc3ccncc3)c3sccc3n2)n1` [GW869641], the figure is 34%; as for `c1ccc(Oc2ccc(Nc3ccnc4ccc(-c5ccccn5)cc34)cc2)cc1` [GW407034], 0%.
Still for that read-out and setting: as for `C[C@@H](Oc1cc(-n2cnc3cc(-c4cnn(C)c4)ccc32)sc1C(N)=O)c1ccccc1Cl` [GSK580432], the figure is 61%; as for `CS(=O)(=O)c1cccc(CNc2nc(Nc3ccc4c(c3)[C@@H]3C[C@@H]4CNC3=O)ncc2C(F)(F)F)c1`, 24%; as for `COc1cccc(CNC(=O)NC2CCN(c3ccnc(Nc4cc(OC)c(OC)c(OC)c4)n3)C2)c1` (centres unmarked) [GSK1379765], 0%.
On the same count and under the same terms, as for `Cc1nnc(-c2ccc3occ(-c4ccc(S(C)=O)cc4)c3n2)o1` (centres unmarked), the figure is 0%; as for `COc1cc2ncn(-c3cc(OCC4CCCCC4)c(C(N)=O)s3)c2cc1OC` [GSK204559], 1%; as for `CC(=O)Nc1nc2cnc(Nc3cc(NC(=O)c4cccc(CC(C)(C)C#N)c4)ccc3C)nc2s1`, 3%.
As for `CN(c1ccc2c(c1)nc(NCc1ccc(F)cc1)n2C)c1ccnc(Nc2ccc(CS(C)(=O)=O)cc2)n1.Cl` [GW813244], the “%Inh” value is recorded as 0%.
On the same count and under the same terms, for `Cc1ccc(C(=O)Nc2ccc(Oc3ccc4nc(NC(=O)C5CC5)cn4c3)c(F)c2)c(=O)n1-c1ccccc1` the value was 0%.
The same measure, in the same setting: as for `COc1cc2c(Nc3ccc(NC(=O)c4ccccc4)cc3)ncnc2cc1OCCCN1CCOCC1` [GSK301329], the figure is 0%; as for `N#Cc1cccc(C(=O)NC2CCN(c3ccnc(Nc4ccc(F)cc4)n3)C2)c1` (centres unmarked) [GSK1379708], 0%.
Regarding `O=C(NOCC1CC1)c1cc(Br)c(F)c(F)c1Nc1ccc(I)cc1Cl`, the “%Inh” value stood at 13%.
In the case of `COc1cc2nccc(Nc3ccc(Oc4ccccc4)cc3)c2cc1OC.Cl` [GI261656], the “%Inh” value was determined as 0%.
The same measure, in the same setting: as for `O=C(Nc1cccc(C(F)(F)F)c1)c1cccc(Oc2ccc3nccn3n2)c1`, the figure is 2%; as for `CN(c1ccccc1CNc1nc(Nc2ccc3c(c2)CC(=O)N3)ncc1C(F)(F)F)S(C)(=O)=O`, 37%.
